Screening data from PubChem.
An excerpt weighted towards active compounds, which were near 5.6% of everything screened.
ALR H2O2 inh – inhibitors of human ALR sulfhydryl oxidase, primary screen, biochemical, H2O2 detection, HRP-luminol luminescence, single point; FAD-linked sulfhydryl oxidase ALR (Homo sapiens), P55789; purified ALR, DTT oxidation; inhibition, % (test concentration not listed); 3.8% of 290,000 active;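 active = mean replicate inhibition above about 79%, with every replicate also reaching it, limit read from the data; inconclusive = only one of the two criteria met; inactive = mean below limit and not every replicate reaching it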
Target sequence (P55789 whole entry, looked up): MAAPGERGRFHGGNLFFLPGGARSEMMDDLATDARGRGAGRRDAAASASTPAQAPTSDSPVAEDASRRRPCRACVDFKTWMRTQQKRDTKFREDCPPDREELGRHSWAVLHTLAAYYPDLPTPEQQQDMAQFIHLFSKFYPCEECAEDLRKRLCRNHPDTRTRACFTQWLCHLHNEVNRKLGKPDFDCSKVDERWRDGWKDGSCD
H9c2 protect – cardioprotection against H2O2-induced cell death, primary screen, uHTS, H9c2 cells, ATPLite luminescence; AID 588492, 2011; protection from H2O2 cell death, % at 20 µM; 0.63% of 360,000 active; H9c2 cardiomyocytes, H2O2 injury protection, 2 h;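 active = compounds giving at least 50% protection of heart cells from peroxide-induced death in the single-dose screen, raw or plate-pattern-corrected value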
PfGluPho inh – PfG6PD enzyme inhibitors, primary screen, biochemical, fluorescence intensity, uHTS; PfGluPho enzyme, NADPH resazurin-diaphorase fluorescence; inhibition, % at 20 µM; 0.78% of 350,000 active; glucose-6-phosphate dehydrogenase-6-phosphogluconolactonase (Plasmodium falciparum 3D7); AID 504690, 2011;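 active = inhibition reaching at least a set limit at 20 µM in the primary screen, cut at about 59% in these data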
PHOSPHO1 inh – PubChem AID 1565 | Phosphoethanolamine/phosphocholine phosphatase (Homo sapiens), Q8TCT1 | recombinant PHOSPHO1, absorbance phosphatase assay | 1.1% of 290,000 active | inhibition, % at 13.3 µM; in the data active = inhibition above about 60%
Target sequence (Q8TCT1 whole entry, looked up): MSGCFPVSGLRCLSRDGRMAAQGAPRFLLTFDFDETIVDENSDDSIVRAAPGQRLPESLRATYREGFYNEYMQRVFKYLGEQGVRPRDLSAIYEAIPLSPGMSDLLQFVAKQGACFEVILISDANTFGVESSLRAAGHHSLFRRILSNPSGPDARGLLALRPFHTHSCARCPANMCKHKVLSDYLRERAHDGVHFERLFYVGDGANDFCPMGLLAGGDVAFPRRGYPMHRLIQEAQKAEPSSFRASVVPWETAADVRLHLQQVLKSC
M18AAP inhibitor – PfM18AAP inhibitors, malaria aminopeptidase, primary screen, biochemical, QFRET, recombinant enzyme; inhibition, % at 7.35 µM; M18 aspartyl aminopeptidase (Plasmodium falciparum 3D7); H-Glu-NHMec fluorogenic cleavage; AID 1822, 2009; 1.2% of 290,000 active;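 active = inhibition above the campaign mean inhibition over all tested compounds plus 3 SD, cut at about 28% in these data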
PfGluPho conf – PfG6PD inhibitors, hit retest, confirmation, biochemical, fluorescence intensity, single concentration | shares compounds with PfGluPho inh | recombinant PfGluPho, NADPH-diaphorase-resazurin fluorescence | inhibition, % at 20 µM | 34% of 2,400 active | AID 504753, 2011;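 active = inhibition of at least 50% at 20 µM in any single replicate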
Diaphorase 10uM – diaphorase inhibitors and chemical oxidizers, confirmation, counter-screen for P. falciparum G6PD inhibitor project, biochemical, fluorescence intensity, 10 µM NADPH. shares compounds with PfGluPho inh. 39% of 820 active. diaphorase-coupled resazurin reduction, NADPH 10 uM. inhibition, % at 20 µM;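 active = average inhibition reaching 50% or more with the compound at 20 µM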;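 note: resorufin red fluorescence formed as diaphorase reduces resazurin using NADPH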
Diaphorase 30uM – diaphorase inhibitors and chemical oxidizers, confirmation, counter-screen for P. falciparum G6PD inhibitor project, biochemical, fluorescence intensity, 30 µM NADPH | shares compounds with PfGluPho inh | inhibition, % at 20 µM | 29% of 820 active | Diaphorase/resazurin coupled assay, resorufin fluorescence;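 active = inhibition averaging 50% or more, tested at 20 µM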
Large screens that a line does not name were inactive (follow-up assays come after a bar, where shown).

Cc1cc(C)n2c(Nc3ccc4c(c3)OCCO4)c(-c3ccc(C)o3)nc2n1	none (no result: ALR H2O2 inh)
C=CCn1c2ccccc2c(=O)c2cc(C#CC[C@@H](C)O)ccc21	PfGluPho inh 67.2 (no result: PHOSPHO1 inh, M18AAP inhibitor) | PfGluPho conf inactive
Cc1ccc(S(=O)(=O)NC(=O)Nc2cc(C)ccc2F)cc1	none
c1ccc2c(c1)CCN(c1nc3cc4c(cc3s1)OCCO4)C2	PfGluPho inh 64 | PfGluPho conf inactive
C[N+]1=C(/C=C/Nc2ccccc2Cl)C(C)(C)c2ccccc21	none (no result: ALR H2O2 inh)
CC1=C/C(=N\OS(=O)(=O)c2ccccc2)C(C(C)C)=CC1=O	ALR H2O2 inh 98, PfGluPho inh 98 | PfGluPho conf 96 | Diaphorase 10uM 76 | Diaphorase 30uM 63
CC(C)OP(=O)(c1ccc(N(C)C)cc1)C(O)c1ccc(N(C)C)cc1 (stereo not given)	ALR H2O2 inh 98.4, PfGluPho inh 67.8 (no result: PHOSPHO1 inh) | PfGluPho conf inactive
CCN1CCCC1CNC(=O)c1ccc2c(c1)NC(=O)/C(=C\c1ccccc1Cl)S2 (stereo not given)	PfGluPho inh 118 (no result: ALR H2O2 inh, PHOSPHO1 inh, M18AAP inhibitor) | PfGluPho conf 105 | Diaphorase 10uM inactive | Diaphorase 30uM inactive
Cc1ccc(Nc2cc(C)c3c(O)cccc3n2)cc1C	PfGluPho inh 124.6 | PfGluPho conf inactive
COc1cccc(-c2[nH]nc3c2C(c2ccsc2)C(C#N)=C(N)O3)c1 (stereo not given)	PfGluPho inh 60.6 | PfGluPho conf inactive
Cc1noc(C)c1COc1ccc(C(=O)N2CCC(C(N)=O)CC2)cc1	none (no result: PHOSPHO1 inh, M18AAP inhibitor)
CCOC(=O)C1CCN(C(=O)Nc2ccc3nc(-c4ccco4)c(-c4ccco4)nc3c2)CC1	PfGluPho inh 71.3 | PfGluPho conf inactive
COCCNC(=O)C(=O)NNS(=O)(=O)c1ccc(Cl)cc1	none
C#CCSc1ncc(S(=O)(=O)c2ccccc2)c(=O)[nH]1	none (no result: ALR H2O2 inh)
O=C(CC[C@H]1O[C@@H](n2ccc(=O)[nH]c2=O)[C@H](O)[C@@H]1O)N[C@H](Cc1ccccc1)C(=O)NCCCc1ccccc1	none (no result: ALR H2O2 inh, PfGluPho inh, PHOSPHO1 inh, M18AAP inhibitor)
CCN(CC(=O)Nc1ccccc1C(F)(F)F)C(=O)c1ccc2[nH]c3c(c2c1)CC(C)CC3 (stereo not given)	PfGluPho inh 90 (no result: PHOSPHO1 inh, M18AAP inhibitor) | PfGluPho conf inactive
O=C(N/N=C/c1cccc2ccccc12)c1ccccc1Cl	PfGluPho inh 83 | PfGluPho conf inactive
CCOC(=O)C1=C[C@@H](c2ccccc2)N(S(=O)(=O)c2ccc(C)cc2)[C@H]1c1ccc(OC)cc1	none (no result: ALR H2O2 inh, PfGluPho inh, PHOSPHO1 inh, M18AAP inhibitor)
COc1cccc(-n2c(COc3ccc(C)cc3)nnc2SCC(N)=O)c1	none
Cc1cccc(NC2=C(NC(=O)c3ccccc3)C(=O)c3ccccc3C2=O)c1	PfGluPho inh 83.5 | PfGluPho conf 68.6 | Diaphorase 10uM inactive | Diaphorase 30uM inactive
[O-]/[N+](=C\c1ccco1)c1ccc(Cl)cc1	PfGluPho inh 89 | PfGluPho conf 62 | Diaphorase 10uM inactive | Diaphorase 30uM inactive
COc1ccc(/C=C/C(=O)Nc2ccc3nc4n(c(=O)c3c2)CCCC4)cc1	none
COc1ccc(NC(=O)CSc2nnc3n2CCCCC3)cc1S(=O)(=O)N1CCOCC1	none (no result: PHOSPHO1 inh, M18AAP inhibitor)
COc1ccc(NC(=O)CSc2n[nH]c(=O)n2C2CC2)cc1OC	none (no result: PHOSPHO1 inh, M18AAP inhibitor)
O=C(Nc1cccc(S(=O)(=O)NC2=NCCC2)c1)c1ccc(C(F)(F)F)cc1	none (no result: PHOSPHO1 inh, M18AAP inhibitor)
Cc1ccc(O)c(N=Cc2cccs2)c1	PfGluPho inh 70.9 (no result: ALR H2O2 inh) | PfGluPho conf inactive
Cc1ccc(-c2cc(-c3ccc(C)o3)nc(N)c2C#N)cc1	PfGluPho inh 60 | PfGluPho conf inactive
N=c1n(CCN2CCOCC2)c2ccccc2n1CC(=O)c1ccc(Cl)c(Cl)c1	PfGluPho inh 114 | PfGluPho conf inactive
COc1ccc(Nc2cc(C)c3c(O)cccc3n2)cc1	ALR H2O2 inh 83.7, PfGluPho inh 119.5 | PfGluPho conf 56.5 | Diaphorase 10uM inactive | Diaphorase 30uM inactive
CCc1nc(Nc2cccc(O)c2)c2oc3ccccc3c2n1	PfGluPho inh 73.2 | PfGluPho conf inactive
COCCOCCn1c(/C=C/c2ccccc2)nc2ccccc21	PfGluPho inh 63.0 | PfGluPho conf inactive
Clc1nssc1=Nc1nncs1	PfGluPho inh 100.5 (no result: PHOSPHO1 inh, M18AAP inhibitor) | PfGluPho conf 81.7 | Diaphorase 10uM inactive | Diaphorase 30uM inactive
COc1cccc(COC(=O)C(Cc2ccccc2)NC(=O)c2ccco2)c1 (stereo not given)	none (no result: ALR H2O2 inh, PHOSPHO1 inh, M18AAP inhibitor)
Cc1ccc(NC(=O)c2cc(C)n(-c3cccc(C)c3)c2C)cc1	PfGluPho inh 82 | PfGluPho conf inactive
C[C@@H]1ON(C)[C@H]2C[C@H]3c4[nH]c5ccc(-c6ccc7c(c6)OCO7)cc5c4CCN3C(=O)[C@@H]12	PfGluPho inh 76 (no result: ALR H2O2 inh, PHOSPHO1 inh, M18AAP inhibitor) | PfGluPho conf inactive
Nc1cccc([N+](=O)[O-])c1	none
CCc1nc2c(OCc3ccc(Cl)cc3)cccn2c1N(C=O)Cc1ccc(OC)cc1	none (no result: ALR H2O2 inh, PfGluPho inh, PHOSPHO1 inh, M18AAP inhibitor)
Cc1cn(CC(=O)NCCc2ccccn2)c(=O)[nH]c1=O	none (no result: ALR H2O2 inh, PHOSPHO1 inh, M18AAP inhibitor)
O=C(NC(=S)Nc1ccccc1N1CCCC1)c1ccco1	ALR H2O2 inh inconclusive
CCOC(=O)C1C(=O)NC(SCC(=O)Nc2nccs2)=C(C#N)C1c1ccccc1OCC (stereo not given)	PfGluPho inh 70 | PfGluPho conf inactive
NC(=N\N=Cc1ccco1)/C(N)=N/N=Cc1ccco1	none (no result: ALR H2O2 inh, PHOSPHO1 inh, M18AAP inhibitor)
COc1ccccc1N1CCN(/N=C/c2ccc(O)c(O)c2)CC1	ALR H2O2 inh 100, PfGluPho inh 59, M18AAP inhibitor 63 (no result: H9c2 protect) | PfGluPho conf inactive
CCN(CC(=O)Nc1c(F)cccc1F)C(=O)c1ccc(S(=O)(=O)N2CCC(C)CC2)cc1	none (no result: PHOSPHO1 inh, M18AAP inhibitor)
CCn1c(SCc2nc3ccccc3[nH]2)nnc1-c1cnccn1	PfGluPho inh 66.8 | PfGluPho conf inactive
NS(=O)(=O)c1c(Sc2ccccc2C(=O)O)ccc2ccccc12	none (no result: ALR H2O2 inh)
COc1ccc(C(=O)c2coc3c2C(=O)C(=O)c2ccccc2-3)cc1	PfGluPho inh 111 | PfGluPho conf 104 | Diaphorase 10uM 97 | Diaphorase 30uM 92
O=C(N/N=C/c1cccc(OC(=O)c2ccc3c(c2)OCO3)c1)c1cncc(Br)c1	none
N#Cc1cc2c([nH]c1=S)CCCCCC2	PfGluPho inh 62.9, PHOSPHO1 inh 93.4 (no result: ALR H2O2 inh) | PfGluPho conf inactive
